PubChem BioAssay AID1851 (National Center for Advancing Translational Sciences (NCATS), 2009)
Several values for one entry are separate records, joined by “and”; a condition that tells them apart may be missing. Identical values can stand only once. Among all 16,000 compounds or so, about 5,700 (36%) were called active. Inconclusive results (about 24%) are left out. The list shows a part of the results. A number with no mark means an inactive call. Calls follow the shape of the dose curve; as a rule, active = well fitted curve in the direction sought with a large enough effect; inconclusive = small, poorly fitted or top-dose-only effect, or effect the other way; inactive = no such curve, though single readings can be large or run the other way.

These compounds were tested against Cytochrome P450 1A2 (Homo sapiens) (UniProt P05177) (assay: Cytochrome panel assay with activity outcomes). Settings: recombinant CYP, pro-luciferin dealkylation, luminescence, p450-cyp1a2; series mostly up to 57.1 µM; activity, negative = inhibition: at the top concentration.
Sequence of Cytochrome P450 1A2 (Homo sapiens) (P05177 whole entry, looked up): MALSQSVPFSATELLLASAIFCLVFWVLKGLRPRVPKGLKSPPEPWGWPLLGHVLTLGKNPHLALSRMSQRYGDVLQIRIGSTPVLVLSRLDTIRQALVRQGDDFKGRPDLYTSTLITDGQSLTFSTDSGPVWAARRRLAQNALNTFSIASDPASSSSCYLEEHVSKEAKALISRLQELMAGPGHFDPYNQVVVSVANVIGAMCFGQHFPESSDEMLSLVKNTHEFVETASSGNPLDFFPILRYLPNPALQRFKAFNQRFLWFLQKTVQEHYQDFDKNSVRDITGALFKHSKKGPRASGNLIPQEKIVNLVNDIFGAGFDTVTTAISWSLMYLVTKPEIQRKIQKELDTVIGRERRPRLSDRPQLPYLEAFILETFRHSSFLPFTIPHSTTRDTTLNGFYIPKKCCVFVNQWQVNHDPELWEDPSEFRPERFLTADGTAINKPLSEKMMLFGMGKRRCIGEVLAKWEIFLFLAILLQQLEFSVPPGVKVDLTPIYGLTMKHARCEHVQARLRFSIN
% is scaled to controls: 0 for no effect and ±100 for the full control effect.

Row | Structure (SMILES) | AC50 | activity, negative = inhibition
1 | CCCCCCN=Cc1c(O)n(C)c(=O)n(C)c1=O | 12.6 µM (active) | –
2 | CS(=O)(=O)Nc1ccc(Cc2noc(-c3ccc4[nH]cc(CCN)c4c3)n2)cc1 | 0.0316 µM (active) | –
3 | C[C@]12CC[C@H](O)CC1=CC[C@@H]1[C@H]2CC[C@]2(C)C(=O)CC[C@H]12 | – | -11.6%
4 | COc1ccc2c3c1O[C@@H]1C(=O)CC[C@@]4(O)[C@@H](C2)N(CC2CC2)CC[C@]314 | – | -8.78%
5 | CCOC(=O)C1=C(C)OC(N)=C(C#N)C12C(=O)N(C)c1ccccc12 (stereo unspecified) | – | 10.1%
6 | CN1CCN(c2cc(N3CCCC3)c([N+](=O)[O-])cc2F)CC1 | 0.355 µM (active) | –
7 | O=C1Nc2ccc(I)cc2/C1=C/c1cc(Br)c(O)c(Br)c1 | 0.794 µM (active) | –
8 | Clc1ccccc1-c1cncnc1NCCc1cnc[nH]1 | 1.58 µM (active) | –
9 | O=P(Nc1c(Cl)cccc1Cl)(c1ccccc1)c1nc2c(s1)CCCC2 (stereo unspecified) | – | -1.03%
10 | Nc1nc2[nH]c(=O)cnc2c(=O)[nH]1 | – | 2.71%
11 | NC(=O)c1cc(N2CC2)c([N+](=O)[O-])cc1[N+](=O)[O-] | – | -19.6%
12 | N#CC(C#N)=Cc1ccc(O)c(O)c1 | 5.01 µM (active) | –
13 | c1ccc(N2CCC3(CCNCC3)CC2)cc1 | – | -18.3%
14 | O=C(NC1CCCCC1)NC1CC2CCC(C1)N2Cc1nnnn1Cc1ccc2c(c1)OCO2 (stereo unspecified) | – | -28.4%
15 | C1CCc2nnnn2CC1 | – | 2.25%
16 | N[C@H]1C[C@H]1c1ccccc1 | 5.01 µM (active) | –
17 | O=C(Oc1ccccc1)N1CCC2(CC1)CN(C(c1ccccc1)c1ccccc1)C2 | – | -14.2%
18 | CCCCn1c(O)c(C=NCCN2CCCCC2)c(=O)[nH]c1=O | – | -2.11%
19 | CC[C@@]1(O)C(=O)OCc2c1cc1n(c2=O)Cc2cc3c(NC(=O)CN)cccc3nc2-1 | – | -12.3% [at 2.29 µM]
20 | COc1cc2c(cc1OC)[C@]13CC[N@+]4(C)CC5=CCO[C@H]6CC(=O)N2[C@@H]1[C@@H]6[C@@H]5C[C@]34O | – | -11.4% [at 2.29 µM]
21 | Cc1cc[c]([Sb]2[O][C@H]([C@H](O)[C@H](O)C(=O)O)[C@@H](CO)[O]2)cc1 | – | -11.9% [at 11.4 µM]
22 | CCn1c(O)c(C(c2ccccn2)c2c(O)n(CC)c(=S)[nH]c2=O)c(=O)[nH]c1=S | inactive | –
23 | O=C(Oc1ccccc1)N1CCC2(CCCN(C(c3ccccc3)c3ccccc3)C2)CC1 | – | 6.99%
24 | CC(O)(CS(=O)(=O)c1cccc(C(F)(F)F)c1)C(=O)Nc1ccc(C(F)(F)F)cc1 (stereo unspecified) | – | -15.7%
25 | CC(=O)[C@@H]1CC[C@@H]2[C@@H]3CCC4=CC(=O)CC[C@@]4(C)[C@H]3CC[C@]21C | – | -7.19% [at 25.6 µM]
26 | CC(C)C[C@H](NP(=O)(O)O[C@@H]1O[C@@H](C)[C@@H](O)[C@@H](O)[C@H]1O)C(=O)N[C@@H](Cc1c[nH]c2ccccc12)C(=O)O | – | -1.79%

Row | Structure (SMILES) | AC50 | activity, negative = inhibition
27 | O=C(O)CSCC(=O)O | – | -2.34% [at 11.4 µM]
28 | C[C@H](CCC(=O)O)[C@H]1CC[C@]2(C)[C@@H]3C(=O)C[C@H]4C(C)(C)[C@@H](O)CC[C@]4(C)[C@H]3C(=O)C[C@@]12C | – | -10.7% [at 11.4 µM]
29 | CC(=O)Nc1ccccc1C(=O)OCc1ccc(C(=O)c2ccccc2)cc1 | – | -26.4%
30 | Cn1c(=O)c2[nH]cnc2n(C)c1=O.[CH2-][C@H](Cc1cccc2cc(C(=O)O)c(=O)oc12)OC.[Hg].[OH-] | – | -15.3% [at 11.4 µM]
31 | Clc1ccc([C@@H]2C[C@H]3CC[C@@H]2N3)cn1 | – | -20.5%
32 | CCOC(=O)c1[nH]c(C)c(C(=O)N2CCC3(CC2)OCCO3)c1C | – | -26.6%
33 | COC(=O)Nc1nc2ccc(Sc3ccccc3)cc2[nH]1 | 0.794 µM (active) | –
34 | O=C(O)[C@H]1C[C@@H]1[C@H](NP(=O)(c1ccccc1)c1ccccc1)c1ccccc1 | – | -1.74%
35 | CC(C)c1ccc(C(O)(C(=O)O)c2ccc(C(C)C)cc2)cc1 | – | -8.75% [at 11.4 µM]
36 | CC[C@@H]1CN2CCc3cc(OC)c(OC)cc3[C@H]2C[C@@H]1C[C@@H]1NCCc2cc(OC)c(OC)cc21 | – | -2.31%
37 | CC(C)(O/N=C(\C(=O)N[C@@H]1C(=O)N2C(C(=O)[O-])=C(C[n+]3ccccc3)CS[C@@H]12)c1csc(N)n1)C(=O)O | inactive | –
38 | Cc1cc(C)cc(NC(=S)NC2CC3CCC(C2)N3Cc2ccco2)c1 (stereo unspecified) | – | -11.6%
39 | CCOC(=O)c1c(NC(=O)C(c2ccccc2)c2ccccc2)sc2c1C1CCN2CC1 | – | -3.75%
40 | COc1ccc2c(c1OC)CN1CCc3cc4c(cc3[C@H]1C2)OCO4 | 1.58 µM (active) | –
41 | COc1cc(CCN)c(OC)c(OC)c1 | 3.16 µM (active) | –
42 | Ic1cncc(OC[C@@H]2CCN2)c1 | 0.398 µM (active) | –
43 | CN1CC[C@@]2(CCCN(C(=O)c3csnn3)C2)C1 | – | 7.43%
44 | C1C[C@@H]2CN(CCCN3CCOCC3)[C@@H](C1)O2 | – | -10.8% [at 11.4 µM]
45 | Oc1ccc2c3c1O[C@H]1c4[nH]c5ccccc5c4C[C@]4(O)[C@H](C2)N(CC2CC2)CC[C@@]314 | – | -1.2%
46 | COc1cc(C[C@H](C)N)c(OC)cc1I | 6.31 µM (active) and 12.6 µM (active) | –
47 | O=S(=O)(c1ccccc1)N1CCCCC1c1cccnc1 (stereo unspecified) | – | -6.92%
48 | COc1ccc(C(=O)c2c(C)n(CCN3CCOCC3)c3cc(I)ccc23)cc1 | 15.8 µM (active) | –
49 | CO[C@@H](C)[C@](O)(C(=O)OCC1=CCN2CC[C@@H](O)[C@H]12)C(C)C | – | -7.03% [at 25.6 µM]
50 | N=C1c2ccccc2CN1NC(=O)c1ccc(F)cc1 | – | -18%
51 | CCNC(=S)NC1CC2CCCC(C1)N2Cc1ccco1 (stereo unspecified) | – | 0.456%
52 | Cc1ccc2cc3cc(C(=O)N4CCC5(CC4)OCCO5)oc3nc2c1 | 2.51 µM (active) | –

Row | Structure (SMILES) | AC50 | activity, negative = inhibition
53 | CCN(CC)C(=O)N[C@H]1C[C@H]2c3cccc4[nH]cc(c34)C[C@@H]2N(C)C1 | – | -12.5%
54 | Cn1c(O)c(C(=N)COc2ccccc2)c(=O)n(C)c1=O | 6.31 µM (active) | –
55 | O=c1cccc2n1CC1CNC[C@H]2C1 | – | -5.12% [at 25.6 µM]
56 | CC[N@+]1(C)CCC[C@@H](OC(=O)C(O)(c2ccccc2)c2ccccc2)C1 | – | 2.32% [at 25.6 µM]
57 | Cc1c([C@@H](C)[C@H]2NC[C@H](C)C[C@@H]2O)ccc2c1C[C@@H]1[C@H]2CC=C2C[C@@H](O)CC[C@@]21C | – | 1.34% [at 2.29 µM]
58 | COC(=O)C[C@](O)(CCCC(C)(C)O)C(=O)O[C@@H]1C(OC)=C[C@]23CCCN2CCc2cc4c(cc2[C@H]13)OCO4 | – | -9.9%
59 | CC(C)C[C@H]1C(=O)N2CCC[C@@H]2[C@]2(O)O[C@](NC(=O)[C@H]3C=C4c5cccc6[nH]c(Br)c(c56)C[C@H]4N(C)C3)(C(C)C)C(=O)N12 | inactive | –
60 | c1ccc([C@H]2CNCc3ccccc32)cc1 | – | -3.66%
61 | CCNC[C@H](O)c1cccc(O)c1 | – | 4.57% [at 25.6 µM]
62 | c1cncc(CNc2cc(-c3ccc4c(c3)OCO4)ncn2)c1 | 0.251 µM (active) | –
63 | NCCc1ccc(S(=O)(=O)O)cc1[N+](=O)[O-] | – | -6.66% [at 11.4 µM]
64 | CCOC(C(=O)OCCCN(CC)CC)(c1ccccc1)c1ccccc1 | – | -0.835%
65 | NS(=O)(=O)c1cc([C@@]2(O)NC(=O)c3ccccc32)ccc1Cl | – | -4.19% [at 25.6 µM]
66 | O=C(O)CS(=O)(=O)C(c1ccccc1)c1ccccc1 | – | -15.7% [at 2.29 µM]
67 | Cc1nccc2c1[nH]c1ccccc12 | 1.26 µM (active) and 631 nM (active) | –
68 | C[C@@H]1[C@@H]2Cc3ccc(O)cc3[C@@]1(C)CCN2CC1CC1 | – | -14.6%
69 | c1cc(N2CCCC3(CCNCC3)C2)ccn1 | – | -4.56%
70 | CO[C@@H]([CH2][Hg])CN1C(=O)c2ccccc2S1(=O)=O.Cn1c(=O)c2nc[nH]c2n(C)c1=O | – | -22% [at 2.29 µM]
71 | O=C(c1cc(=O)[nH]c2ccc(Br)cc12)N1CCC2(CC1)OCCO2 | – | 7.44%
72 | c1ccc(CCN2CCOCC2)nc1 | – | -3% [at 2.29 µM]
73 | O=C(O)C(C(=O)O)P(=S)(S)c1ccccc1 (stereo unspecified) | – | -13.3% [at 11.4 µM]
74 | COc1ccccc1CC1C(=O)C2CCN1CC2 (stereo unspecified) | – | -5.49%
75 | CNC(=O)Oc1ccc2c(c1)[C@@]1(C)CCN(C)[C@@H]1N2C | – | -6.82% [at 25.6 µM]
76 | COC(=O)Nc1nc2ccc(C(=O)c3cccs3)cc2[nH]1 | 1.58 µM (active) | –
